According to PubChem BioAssay (Tox21):
Inconclusive results are not listed. Active and inactive are the calls of the source. The call rests on the fitted dose curve; in most records, active means well fitted cell-killing curve with a large enough effect in the repeat runs; inconclusive means weak or mixed curves, or effect the other way; inactive means flat fitted curve, though single readings scatter.

experiment: qHTS assay to identify small molecule antagonists of the androgen receptor (AR) signaling pathway using the MDA cell line in the presence of 0.5 nM R1881 - cell viability counter screen (AID 1259242); details: MDA-kb2 viability, CellTiter-Fluor protease fluorescence, 16 h; series mostly up to 92.4 µM; viability change, negative = cytotoxic: at the top concentration; further: nearly all actives have a fitted effect of over 45% in size
How it was run: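 MDA-kb2 cells (human breast carcinoma, stably carrying MMTV-luciferase reporter) were exposed to compounds with 0.5 nM R1881 (final) for 16 hr at 37C, 0% CO2; viability then read as live-cell protease fluorescence (CellTiter-Fluor, 30 min) in the same wells.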
On the % scale 0 is the no-effect control and ±100 the full control effect; potency means the concentration at half of the fitted maximal effect.

SMILES	viability change, negative = cytotoxic	Potency
CCOC(=O)[C@@H](C)Oc1ccc(Oc2nc3ccc(Cl)cc3o2)cc1	5.84% (inactive)	–
CCCCCCCCSCCO	1.39% (inactive)	–
CC(C)(C)C(=O)C(Oc1ccc(Cl)cc1)n1ccnc1 (stereo not given)	-3.14% [at 42.5 µM] (inactive)	–
Cc1oncc1C(=O)Nc1ccc(C(F)(F)F)cc1	–	inactive
CC1(C)C2=CCCC(C)(C)[C@]23CC[C@H]1C3	-2.35% (inactive)	–
COC(=O)[C@@H]1CC2=CC(=O)CC[C@]2(C)[C@@]23O[C@@H]2C[C@@]2(C)[C@@H](CC[C@@]24CCC(=O)O4)[C@H]13	2.12% [at 42.5 µM] (inactive)	–
CCC(C(=O)OCCOCCN(CC)CC)c1ccccc1 (stereo not given)	-0.411% [at 42.5 µM] (inactive)	–
C[Si]1(C)O[Si](C)(C)O[Si](C)(C)O1	1.4% (inactive)	–
CN1C(=O)CC(C)(c2ccccc2)C1=O (stereo not given)	3.47% [at 42.5 µM] (inactive)	–
CN1CCN(c2c(F)cc3c(=O)c(C(=O)O)cn4c3c2OCN4C)CC1	0.172% [at 19 µM] (inactive)	–
Cc1cc(O)c(C(C)C)cc1Cl	–	inactive
CCOc1cc(N)c(Cl)cc1C(=O)NCC1CN(Cc2ccc(F)cc2)CCO1 (stereo not given)	-2% [at 42.5 µM] (inactive)	–
CC1=NN(c2ccc(C(=O)O)cc2)C(=O)C1	0.767% (inactive)	–
CC(=O)Oc1ccc(C(=C2CCCCC2)c2ccc(OC(C)=O)cc2)cc1	-0.976% [at 42.5 µM] (inactive)	–
CCCCC1C(=O)N(c2ccccc2)N(c2ccc(O)cc2)C1=O (stereo not given)	-20.1% [at 42.5 µM] (inactive)	–
Cc1ccc(Nc2nccc(N(C)c3ccc4c(C)n(C)nc4c3)n2)cc1S(N)(=O)=O	-4.99% [at 42.5 µM] (inactive)	–
COc1cc2[nH]c(=O)[nH]c(=O)c2cc1OC	-0.934% [at 42.5 µM] (inactive)	–
CC(=O)[C@H]1CC[C@H]2[C@@H]3C=CC4=CC(=O)CC[C@@]4(C)[C@@H]3CC[C@]12C	2.33% [at 42.5 µM] (inactive)	–
CCn1cc(C(=O)O)c(=O)c2cc(F)c(N3CCNCC3)nc21	2.37% [at 42.5 µM] (inactive)	–
CC(CCc1ccc2c(c1)OCO2)NN (stereo not given)	6.51% [at 42.5 µM] (inactive)	–

SMILES	viability change, negative = cytotoxic	Potency
CCCCC(=O)O[C@]1(C(=O)CO)CC[C@H]2[C@@H]3CCC4=CC(=O)CC[C@]4(C)[C@H]3[C@@H](O)C[C@@]21C	0.174% [at 42.5 µM] (inactive)	–
COc1ccc([C@@H]2Sc3ccccc3NC(=O)[C@@H]2O)cc1	0.0278% [at 42.5 µM] (inactive)	–
CN1CCCN=C1/C=C/c1cccs1	-1.52% [at 42.5 µM] (inactive)	–
O=C(NCCCN1CCOCC1)c1ccc(Cl)cc1	1.24% [at 42.5 µM] (inactive)	–
CCCCCC=CCC=CCCCCCCCC(=O)OCC	-1.73% [at 42.5 µM] (inactive)	–
CC(=O)CC(c1ccc([N+](=O)[O-])cc1)c1c(O)c2ccccc2oc1=O (stereo not given)	0.949% [at 42.5 µM] (inactive)	–
CCc1nn(CCCN2CCN(c3cccc(Cl)c3)CC2)c(=O)n1CCOc1ccccc1	–	26.6 µM (active)
c1cnc2c(n1)CCCC2	-2.65% (inactive)	–
CC1CN(c2cc3c(cc2F)c(=O)c(C(=O)O)cn3-c2ccc(F)cc2F)CCN1 (stereo not given)	6.65% [at 8.39 µM] (inactive)	–
CCOC(=O)C(C)Oc1ccc(Oc2nc3ccc(Cl)cc3o2)cc1 (stereo not given)	2.28% (inactive)	–
O=C(CCCCCCC(=O)Nc1ccccc1)NO	-0.398% [at 42.5 µM] (inactive)	–
C=CC(=C)CCCC(C)(C)OC(C)=O	0.545% (inactive)	–
Nc1c(I)cc(I)c(C(=O)N(CCC(=O)O)c2ccccc2)c1I	3% [at 42.5 µM] (inactive)	–
O=C(O)C(Cc1cc(I)c(O)c(I)c1)c1ccccc1 (stereo not given)	0.0439% [at 42.5 µM] (inactive)	–
COC(=O)c1cc(Cl)ccc1NS(=O)(=O)C(F)(F)F	-2.49% [at 42.5 µM] (inactive)	–
O=C1OCCN1/N=C/c1ccc([N+](=O)[O-])o1	-8.65% [at 42.5 µM] (inactive)	–
NCC1CCCC(CN)C1 (stereo not given)	0.593% (inactive)	–
CCC1(C)CC(=O)NC1=O (stereo not given)	1.19% [at 42.5 µM] (inactive)	–
N#C[C@@H]1C[C@@H]2C[C@@H]2N1C(=O)[C@@H](N)C12CC3CC(CC(O)(C3)C1)C2	2.4% [at 42.5 µM] (inactive)	–
CC1(C)O[C@@H]2C[C@H]3[C@@H]4CCC5=CC(=O)C=C[C@]5(C)[C@H]4[C@@H](O)C[C@]3(C)[C@]2(C(=O)CO)O1	-1.34% [at 42.5 µM] (inactive)	–
